CYP2C9 inhib – blocks human cytochrome P450 2C9 | CYP2C9 Supersomes, luciferin-H conversion, luminescence | inhibition, % at 5 µM | hit rate 20% among 96,000;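 active = blocking of liver enzyme CYP2C9 beyond about 50% at 5 µM, limit read from the data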
Cav32 inh – inhibitors of human Cav3.2 T-type calcium channel; O95180; Cav3.2-expressing cells, Fluo-4 calcium fluorescence FDSS; hits give low values; B-score at 10 µM; hit rate 4% among 100,000; AID 449739;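 active = single-dose well whose peak fluorescence ratio is a statistical outlier from its plate by either plate-standardised score or position-corrected B-score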
CYP2C9 activ – activators of human CYP2C9; recombinant CYP2C9, luciferin-H conversion, luminescence; hits give high values; factor 1 = untreated enzyme, 0 = blocked; activation factor at 5 µM; hit rate 1.4% among 96,000; AID 1024;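 active = activation factor of 2 or more for CYP2C9 at a 5 µM dose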;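 note: 0 = sulfaphenazole-blocked wells and 1 = vehicle-only wells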
CYP2C19 act – increases human CYP2C19 enzyme activity | activation factor at 5 µM | AID 1025 | recombinant CYP2C19, luciferin-H EGE luminescence; hits give high values; 0 = fully inhibited enzyme, 1 = untreated enzyme | 96,000 tested, under 10 active | P33261;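 active = activation factor of at least 2 at 5 µM in the primary screen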;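 note: 0 = wells with 2.5 mM tranylcypromine and 1 = vehicle-only wells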
Target sequence (P33261 whole entry, looked up): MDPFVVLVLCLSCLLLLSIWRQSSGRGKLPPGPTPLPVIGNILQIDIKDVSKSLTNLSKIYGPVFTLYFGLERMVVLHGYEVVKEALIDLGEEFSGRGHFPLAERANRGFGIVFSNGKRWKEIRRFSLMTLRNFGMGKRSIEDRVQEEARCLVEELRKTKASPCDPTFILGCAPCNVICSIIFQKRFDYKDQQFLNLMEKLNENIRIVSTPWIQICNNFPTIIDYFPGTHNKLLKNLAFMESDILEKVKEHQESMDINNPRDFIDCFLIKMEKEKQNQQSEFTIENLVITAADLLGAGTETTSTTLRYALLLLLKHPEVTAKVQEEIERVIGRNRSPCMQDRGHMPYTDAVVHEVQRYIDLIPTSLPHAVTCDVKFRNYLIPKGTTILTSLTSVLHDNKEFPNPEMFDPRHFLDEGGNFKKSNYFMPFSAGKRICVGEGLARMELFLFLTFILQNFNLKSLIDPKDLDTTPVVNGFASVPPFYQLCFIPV
CYP2C19 inhib – blocks human cytochrome P450 2C19 | P33261 | CYP2C19 Supersomes, luciferin-H EGE luminescence, 30 min | inhibition, % at 5 µM | hit rate 21% among 96,000;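 active = CYP2C19 inhibition above a set limit at 5 µM in the primary screen, cut at about 50% in these data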;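 note: plate controls were negative control wells for no effect and 2.5 mM tranylcypromine positive control for full effect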
* hit, by the source's call; · = no result given. Shown are actives, neighbours in structure and some others; about 27% of the full set was active somewhere.

SMILES	CYP2C9 inhib	Cav32 inh	CYP2C9 activ	CYP2C19 act	CYP2C19 inhib
C=CCNC(=O)c1onc(CSc2cccc(C)c2)c1C(=O)O	65*	-0.019	0.3	0.9	12
O=C1c2cccc3c(Nc4ccccc4Cl)c([N+](=O)[O-])cc(c23)C(=O)N1CCO	23	-2.2	0.8	0.9	14
O=C(NCc1ccccc1)c1ccc(COCC(F)(F)F)o1	26	-0.077	0.7	0.1	85*
O=c1[nH]c2ccc(Cl)cc2c(-c2ccccc2)c1N1CCN(c2ccccn2)CC1	39	-0.36	0.6	1.1	-8
CCCN(CCC)C(=O)CSc1nc2n[nH]c(C)c2c(=N)n1-c1ccc(OCC)cc1	34	-6.2*	0.7	0.7	32
COc1ccccc1CNC(=O)/C=C/c1cc2c(cc1Br)OCO2	-36	0.071	1.4	1	4
Cc1ccc(NC(=O)C2CCN(C(=O)NC3CCCCC3)CC2)cc1	·	0.95	·	·	·
O=c1oc2ccccc2c(NC(c2ccccc2)c2ccccc2)c1[N+](=O)[O-]	·	-1.3	·	·	·
O=C1c2ccccc2C2(c3ccccc3)NCCN12 (centres undefined)	8	-0.59	0.9	0.9	8
CCN(c1cccc(C)c1)S(=O)(=O)c1cccc2nsnc12	53*	·	0.5	0.1	89*
CC1(C)CC(=O)C2=C(C1)Oc1ncn(CCCn3ccnc3)c(=N)c1C2c1ccccc1 (centres undefined)	90*	-2	0.1	0.2	79*
C=CCN=C1SCC(=O)N1S(=O)(=O)c1ccc(C)cc1	3	0.91	1	0.9	12
COc1ccccc1CNS(=O)(=O)c1ccc2c(c1)oc(=O)n2C	-188	-1.3	2.9*	0	98*
COc1cccc(CNC(=O)C2(C)Oc3ccccc3NC2=O)c1 (centres undefined)	92*	-0.12	0.1	0.3	72*
Cc1ccc(NC(=O)c2ccc(-n3cncn3)c([N+](=O)[O-])c2)cc1	91*	0.27	0.1	0	100*
c1ccc(C(c2nnnn2C2CCCC2)N2CCN(c3ccccc3)CC2)cc1 (centres undefined)	·	-5.1*	·	·	·
COc1ccc(OC)c(S(=O)(=O)N2c3cc(F)ccc3CCC2C)c1 (centres undefined)	61*	-2.2	0.4	0.1	88*
CC1=C(C(=O)Nc2ccccc2C)C(c2ccc(C)o2)n2c(s/c(=C/c3ccccc3)c2=O)=N1 (centres undefined)	38	-1.3	0.6	1.1	-7
CC1CCN(S(=O)(=O)c2ccc(NC(=O)Cc3ccccc3)cc2)CC1	92*	-5.9*	0.1	0.2	78*
CC1CN(CC(=O)Nc2cccc(C(=O)Nc3cccc(C(F)(F)F)c3)c2)CC(C)O1 (centres undefined)	77*	-2.9	0.2	0.5	54*
COc1ccc(N(C(C)=O)S(=O)(=O)c2cc(OC)ccc2OC)cc1	50*	-1.7	0.5	0.7	28
CCOC(=O)C1CCN(C(=O)NC23CC4CC(CC(C4)C2)C3)CC1	11	-0.19	0.9	0.5	48
CCCS(=O)(=O)N1CCCC(C(=O)NCCN(C)Cc2ccccc2)C1 (centres undefined)	12	0.18	0.9	0.9	11
CCn1c(CNc2ccc(Cl)cc2)nnc1SCC(=O)OC1CCCCC1	·	-8.4*	·	·	·
CCOC(=O)N1CCN(Cc2nc(N)nc(Nc3ccc(Oc4ccccc4)cc3)n2)CC1	81*	-1.2	0.2	0.7	28
SMILES	CYP2C9 inhib	Cav32 inh	CYP2C9 activ	CYP2C19 act	CYP2C19 inhib
CC1(C)C(=O)Nc2ccccc2N1C(=O)COC(=O)c1ccc(Cl)c(S(=O)(=O)NCc2ccccc2)c1	93*	-3.7*	0.1	0.8	17
COC(=O)c1c(NC(=O)Cn2nc(C(F)F)cc2C(F)F)sc(C)c1C	23	-1.3	0.8	0.7	34
Cc1cc(NC(=O)COc2ccc(N(C)S(=O)(=O)c3ccccc3)cc2)no1	55*	0.13	0.4	0.8	22
Cc1cc(NS(=O)(=O)c2ccccc2)c(C)c(Cl)c1O	-182	-2	2.8*	0	99*
Cc1c(NC(=O)Nc2ccc(Cl)c(Cl)c2)c(=O)n(-c2ccccc2)n1C	3	0.22	1	0.9	13
CCOC(=O)c1oc2ccccc2c1CN1CCOCC1	1	0.15	1	0.9	13
O=C(COc1ccc2ccccc2c1Br)Nc1ncn[nH]1	9	0.21	0.9	0.4	56*
CCCCn1c(SCC(=O)N2CCN(c3ccccc3)CC2)nc2ccsc2c1=O	88*	-2.7	0.1	0.5	51*
OC(CN1CCN(c2cccc(C(F)(F)F)c2)CC1)c1c[nH]c2ccccc12 (centres undefined)	-54	-2.3	1.5	0.8	22
C=CCNC(=O)CSc1nc2cc(C(=O)OCC)ccc2n1CC	75*	0.0073	0.3	0	96*
COc1cccc(NC(=O)Cn2c(-c3cncs3)nc3ccccc32)c1	83*	-0.35	0.2	0.2	76*
COCCNS(=O)(=O)c1ccc(-c2ccc(C)cc2)cc1	93*	-0.42	0.1	0.3	74*
O=c1oc2ccccc2cc1-c1nc(-c2cccs2)cs1	30	-3	0.7	1.1	-5
COc1cccc(C(O)CC(N)=O)c1 (centres undefined)	-5	0.12	1	1.1	-8
COc1cccc(-c2nn(C)c3sc(C(=O)NCc4ccc5c(c4)OCO5)cc23)c1	87*	-1.8	0.1	0.2	76*
COc1cccc(-c2ccc(-c3noc(-c4ccccc4F)n3)c(OC)n2)c1	61*	-3.4	0.4	0.8	17
COc1cc(C2=CCN(C(C)=O)CC2)ccc1OC(C)=O	·	1.2	·	·	·
COc1ccc(-c2noc(CSc3nc(-c4ccccc4)cc(=O)[nH]3)n2)cc1OC	60*	0.054	0.4	0.6	44
CCOC(=O)N1CCN(c2nnnn2-c2ccccc2)CC1	49	-0.63	0.5	0.1	91*
Cc1cc(C)c2c(-n3cccc3)c(C(=O)O)sc2n1	·	-0.14	·	·	·
Cc1cccc(C)c1NC(=O)CSc1nc(-c2ccco2)cc(C(F)(F)F)n1	·	-0.3	·	·	·
CCCCc1nc(N2CCOCC2)c(C#N)c2c1CCCC2	49	-2.6	0.5	0.7	30
COc1ccc(NCC(=O)Nc2ccc(Cl)cc2C)c(OC)c1	99*	-1.3	0	0.1	93*
C=C(C)Cn1c(CNC(C)=O)nc2ccccc21	·	0.46	·	·	·
COC(=O)c1nc2n(n1)C(c1cc(OC)ccc1OC)C(C(=O)OC1CCCCC1)=C(C)N2 (centres undefined)	68*	-4.8*	0.3	0.5	47
Cc1ccccc1C(=O)NCc1nnc(SCC(=O)N2c3ccccc3Sc3ccccc32)n1C	-3	-3.7	1	0.8	23
COc1ccc(S(=O)(=O)N2CCN(C(=O)c3c(-c4ccccc4)noc3C)CC2)cc1	14	0.48	0.9	0.6	39
